Most compounds without a hit are left out; they make up all but 3% or so of the library.
PAFAH1B2 inh: PAFAH1B2 enzyme inhibitors, primary screen, biochemical, fluorescence polarization, human; recombinant PAFAH1B2, FP-rhodamine activity probe; inhibition, % at 3.39 µM; 340,000 tested, 1.2% active; AID 492953, 2010;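 active = inhibition above the mean of all tested compounds plus 3 SD, cut at about 24% in these data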;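 note: 0% = enzyme with DMSO and 100% = wells lacking PAFAH1B2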
PAFAH2 FP inh: PAFAH2 enzyme inhibitors, primary screen, biochemical, fluorescence polarization, human; Platelet-activating factor acetylhydrolase 2, cytoplasmic (Homo sapiens), Q99487; recombinant PAFAH2, FP-rhodamine activity probe; inhibition, % at 3.39 µM; 340,000 tested, 0.99% active;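 active = inhibition above the mean over all tested compounds plus 3 SD, cut at about 30% in these data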;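 note: inhibitors block probe labeling of enzyme so polarization drops; 0% = enzyme with DMSO and 100% = wells lacking PAFAH2 protein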
Fh CTSL1 inh: Fasciola hepatica cathepsin L1 inhibitors, primary screen, counter-screen for PFM18AAP inhibitor project, biochemical, QFRET, fluorogenic peptide substrate; 300,000 tested, 0.49% active; inhibition, % at 5.96 µM; AID 1906, 2009; recombinant F. hepatica cathepsin L1, Z-Leu-Arg-MCA fluorescence;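 active = inhibition above the mean of all tested compounds plus 3 SD, set per screening campaign, cut at about 17% in these data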;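 note: 0% = plate median of test compound wells and 100% = 1 µM Z-Phe-Ala-diazomethylketone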
pPAFAH FP inh: pPAFAH enzyme inhibitors, primary screen, biochemical, fluorescence polarization, human; recombinant pPAFAH, FP-rhodamine probe fluorescence polarization; AID 463082, 2010; inhibition, % at 3.39 µM; 330,000 tested, 1.5% active;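 active = inhibition above the mean inhibition across the screen plus 3 SD, cut at about 25% in these data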;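 note: inhibitors block binding of the rhodamine activity-based probe so polarization drops; 0% = enzyme with DMSO and 100% = wells lacking pPAFAH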
Target sequence (Q13093 whole entry, looked up): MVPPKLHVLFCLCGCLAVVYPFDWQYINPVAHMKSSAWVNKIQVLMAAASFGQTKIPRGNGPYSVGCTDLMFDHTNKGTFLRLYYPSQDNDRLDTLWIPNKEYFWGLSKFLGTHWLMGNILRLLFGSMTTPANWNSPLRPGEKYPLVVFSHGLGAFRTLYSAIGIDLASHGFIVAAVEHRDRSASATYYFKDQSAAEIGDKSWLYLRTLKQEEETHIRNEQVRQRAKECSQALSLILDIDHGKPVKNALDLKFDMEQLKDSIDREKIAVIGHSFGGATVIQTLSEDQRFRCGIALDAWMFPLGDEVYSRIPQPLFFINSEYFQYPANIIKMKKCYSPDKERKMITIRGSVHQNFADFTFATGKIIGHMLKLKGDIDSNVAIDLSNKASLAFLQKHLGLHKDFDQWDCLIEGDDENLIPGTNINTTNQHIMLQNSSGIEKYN
PP5 primary: PP5 phosphatase inhibitors, primary screen, biochemical, fluorescence; Serine/threonine-protein phosphatase 5 (Homo sapiens), P53041; purified PP5c, OMFP substrate fluorescence; inhibition, % at 6.7 µM; 320,000 tested, 0.18% active;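 active = inhibition above the campaign's mean inhibition across all tested compounds plus 3 SD, cut at about 9.5% in these data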;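 note: 0% = DMSO only and 100% = 100 µM cantharidin control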
PAFAH1B3 inh: PAFAH1B3 enzyme inhibitors, primary screen, biochemical, fluorescence polarization, human | 340,000 tested, 0.28% active | Platelet-activating factor acetylhydrolase IB subunit alpha1 (Homo sapiens), Q15102 | inhibition, % at 3.39 µM | recombinant PAFAH1B3, FP-rhodamine probe | AID 492972, 2010;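 active = inhibition above the screen-wide average of all tested compounds plus 3 SD, cut at about 25% in these data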;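 note: 0% = enzyme with DMSO only and 100% = wells lacking PAFAH1B3 protein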
Target sequence (Q15102 whole entry, looked up): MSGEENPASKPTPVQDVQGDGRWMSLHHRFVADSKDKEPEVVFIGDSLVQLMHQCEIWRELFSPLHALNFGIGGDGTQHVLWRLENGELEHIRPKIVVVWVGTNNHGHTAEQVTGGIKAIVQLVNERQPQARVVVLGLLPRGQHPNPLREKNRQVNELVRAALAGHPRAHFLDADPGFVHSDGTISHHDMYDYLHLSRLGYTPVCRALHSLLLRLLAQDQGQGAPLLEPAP
An asterisk follows results filed as active; nt = not tested or not shown.

SMILES	PAFAH1B2 inh	PAFAH2 FP inh	Fh CTSL1 inh	pPAFAH FP inh	PP5 primary	PAFAH1B3 inh
CCN(Cc1ccccc1)c1ccccc1	4.6	13.4	nt	nt	nt	8.7
CCCCCCC[C@@H](C/C=C/CCC(=O)N(C)C/C(=C/Cl)C/C(=C\C(=O)N1CC(OC)=CC1=O)OC)OC	2.6	8.4	nt	28.1*	nt	7.5
Cc1ccc(S(=O)(=O)N2CCN(Cc3ccccc3)CC2)s1	1.8	3.8	nt	-4.7	5.0	3.4
Cc1ccc(NS(=O)(=O)c2ccc(CCC(=O)NCCO)cc2)cc1	1.3	4.1	-1.2	24.9*	-1.8	1.4
COc1ccc(-c2nc3c(-c4ccccc4)cnn3cc2C)cc1F	-1.6	-4.9	20.3*	-3.8	3.5	1.9
CN(C)S(=O)(=O)c1cccc(NC(=O)CSc2cccc3cccnc23)c1	-2.5	5.9	-3.8	4.4	1.2	11.7
Cc1ccc(S(=O)(=O)N2CCC(=O)N(CCOCc3ccc(Cl)cc3)CC2)cc1	14.1	2.1	0.3	31.7*	0.5	-7.5
CCOC(=O)COn1c(=O)c(-c2ccc(C)cc2)[n+]([O-])c2ccccc21	1.9	-6.6	20.1*	-2.4	-7.9	3.5
COc1ccccc1Cc1noc(-c2cc(Cl)ccc2OC)n1	5.5	11.3	3.2	29.0*	1.1	7.8
Cc1nc2ccc(NC(=O)NCCO)cc2s1	-0.5	3.1	-1.4	2.5	0.5	5.7
CC1(C)Cc2c(C#N)c(N3CCN(C(=O)c4ccco4)CC3)nc(-c3ccco3)c2CS1	-3.0	17.0	7.1	31.9*	6.0	1.7
O=C(COC(=O)c1ccc([N+](=O)[O-])s1)Nc1ccc(Cl)cn1	10.6	21.6	44.5*	20.4	-1.2	23.8
Cc1ccc(SCc2cn3c(C)csc3n2)cc1	52.9*	-1.9	-3.4	2.1	3.5	0.5
Cc1cc(C)cc(OCC(=O)OCC(=O)NC2CC2)c1	-2.6	1.5	nt	27.4*	nt	11.6
Cc1ccc(N=C2S/C(=C\c3cn(CC(=O)O)c4ccccc34)C(=O)N2C)cc1	4.8	8.5	3.6	25.8*	2.0	17.2
O=C(CCNC(=O)c1ccccc1Cl)Nc1cccc(S(=O)(=O)N2CCCC2)c1	2.4	-1.7	nt	-0.9	0.7	8.8
CCCCn1c(NC(=O)c2ccccc2)c(C#N)c2nc3ccccc3nc21	44.4*	55.4*	nt	nt	nt	59.4*
COc1ccc(CC(=O)Nc2cc(S(=O)(=O)N3CCCCC3)ccc2C)cc1	2.7	8.0	nt	nt	nt	0.1
O=c1[nH]c2cc(Cl)ccc2n1-c1ccccc1	1.4	7.2	-2.2	28.5*	2.0	4.5
Cc1c(Cc2ccccc2)c(=O)oc2c(C)c(OCC(=O)N[C@@H](Cc3ccccc3)C(=O)O)ccc12	8.6	15.3	4.3	32.8*	0.7	1.4
COCc1cc(CNC(=O)C2CCC(=O)N(Cc3cccc(OC)c3)C2)[nH]n1 (configuration not stated)	2.5	-2.5	nt	nt	nt	10.3
O=C(O)c1cc(N/N=C/c2cccnc2)ccc1Cl	2.4	-1.8	2.5	3.8	-0.3	-2.1
CCCCN(CCCNC(=O)C1CCN(S(=O)(=O)N2CCOCC2)CC1)c1ccccc1	1.5	2.1	0.1	28.2*	1.0	-5.4
COc1ccc(S(=O)(=O)NCC(c2ccc3c(c2)OCO3)N2CCOCC2)cc1 (configuration not stated)	-2.9	-2.4	2.8	-7.8	2.9	-5.1
CC(C)(C)c1ccc(C(=O)N2CCC(C(=O)c3ccccc3)CC2)cc1	0.9	5.0	-9.3	7.5	3.5	-3.2
SMILES	PAFAH1B2 inh	PAFAH2 FP inh	Fh CTSL1 inh	pPAFAH FP inh	PP5 primary	PAFAH1B3 inh
CCOC(=O)C(C(=O)OCC)N(C#N)c1nc(OC)nc(N(C)C)n1	3.1	1.5	76.8*	2.6	0.2	-7.6
CN(C)c1nc(C#N)nc(N2CCOCC2)n1	1.4	-1.3	52.8*	0.6	0.3	2.6
CCN=C1S/C(=C\c2cn(CC)c3ccccc23)C(=O)N1CC	6.0	6.4	7.7	8.6	0.2	8.7
COc1ccc(NC(=O)COC(=O)C(CC(C)C)N2C(=O)C3CC=CCC3C2=O)cc1Cl (configuration not stated)	-1.8	2.2	52.4*	2.1	3.4	1.8
Oc1ccc(N2CCN(Cc3nc4ccccc4[nH]3)CC2)cc1	-4.1	-1.8	-3.4	16.9	-0.2	1.6
Cc1nc(-c2ccccc2)sc1C(=O)Nc1ccccc1F	9.2	-1.7	-1.6	8.5	2.6	-7.3
Cc1csc(NC(=O)CSc2sc3c(O)cc(=O)[nH]c3c2C#N)n1	16.2	37.3*	-3.2	33.2*	0.6	22.4
COc1ccc(CCN2CCCn3c2nc2c3c(=O)n(CC(N)=O)c(=O)n2C)cc1OC	9.4	-7.8	nt	nt	nt	3.0
CN1C2=C(C(=O)CC(C)(C)C2)C(c2cccs2)C2=C1CC(C)(C)CC2=O	2.5	1.9	2.6	3.9	2.5	-3.9
O=C(COc1ccc(S(=O)(=O)Nc2ccccc2)cc1)NCc1ccncc1	4.6	6.7	1.2	27.2*	3.5	4.6
CC(=O)Nc1c(Cl)c2c(c(Cl)c1Br)-c1ccc(Cl)cc1C2	0.8	-4.8	nt	nt	nt	2.0
O=C(COc1ccccc1)NCCSCc1ccc(Cl)cc1	2.7	-1.7	4.0	11.4	-0.1	2.2
O=C(O)C(CCc1ccccc1)(Cc1ccccc1)C(=O)O	1.6	-7.2	nt	nt	nt	8.2
COc1ccc(-n2c(SCC#N)nnc2-c2ccc(NS(=O)(=O)c3ccc(C)cc3)cc2)cc1	3.8	7.4	0.1	26.1*	7.9	6.2
COc1ccc(NC(=O)NNC(=O)c2cc3ccccc3cc2O)cc1	4.3	-3.5	-0.3	18.4	1.3	17.1
CCCCOc1ccc(C(=O)OCC(=O)NC2CCCC2)cc1	2.3	84.6*	-7.2	24.9*	1.1	1.1
Cc1cc(=O)[nH]c(SCC(=O)C23CC4CC(CC(C4)C2)C3)c1C#N	63.1*	49.0*	0.0	12.7	3.3	8.4
CCn1cnc2cc(NCc3ccncc3)ccc21	-0.6	-0.7	5.7	-8.2	-0.3	5.2
O=C(CN1CCN(S(=O)(=O)c2ccccc2)CC1)NC1CC1	5.7	-9.2	0.9	-2.8	1.6	3.1
